High-throughput results deposited in PubChem BioAssay by National Center for Advancing Translational Sciences (NCATS).
FEN1 inh = qHTS Assay for the Inhibitors of Human Flap endonuclease 1 (FEN1); P39748; actives 0.35% (n = 390,000); AID 588795, 2011; Recombinant FEN1 flap cleavage, fluorescence, 15 min; Potency, µM (top dose mostly 114 µM), for the others: at the top dose activity change, negative = inhibition, usual class: inhibitors; note: % is set by controls: 0 for no effect and ±100 for the full control effect; nearly all actives have a fitted effect of over 65% in size
Target sequence (P39748 whole entry, looked up): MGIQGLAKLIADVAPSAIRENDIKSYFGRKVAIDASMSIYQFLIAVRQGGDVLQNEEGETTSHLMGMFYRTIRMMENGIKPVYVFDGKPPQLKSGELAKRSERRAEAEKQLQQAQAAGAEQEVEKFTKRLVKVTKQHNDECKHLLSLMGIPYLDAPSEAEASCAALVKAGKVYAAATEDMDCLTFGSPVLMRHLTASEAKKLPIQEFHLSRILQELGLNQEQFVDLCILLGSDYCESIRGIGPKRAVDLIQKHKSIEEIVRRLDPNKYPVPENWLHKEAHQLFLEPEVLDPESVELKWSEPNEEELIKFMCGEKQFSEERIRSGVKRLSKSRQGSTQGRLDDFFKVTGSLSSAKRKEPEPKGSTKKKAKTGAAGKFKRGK
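FEN1 at 10 nM preincubated with compounds 15 min at room temperature, then flap DNA substrate added at 50 nM final. Signal read at 0 and 15 min; concentration-response fitted with four-parameter Hill equation.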
POLB inh = qHTS Assay for Inhibitors of DNA Polymerase Beta; Pol beta primer extension/strand displacement, fluorescence kinetic; P06746; actives 1.3% (n = 340,000); Potency, µM (top dose mostly 114 µM), for inactives: at the top dose activity change, negative = inhibition, actives largely listed as inhibitors; note: % is set by controls: 0 for no effect and ±100 for the full control effect
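Values derive from four-parameter Hill fits of normalized kinetic data: reads at 0 and 10 min following addition of 50 nM substrate to 10 nM Pol beta preincubated 15 min with compound.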
POLI inh = qHTS for Inhibitors of Polymerase Iota | Pol iota fluorescent replication assay, 10 min | AID 588590, 2011 | actives 1% (n = 390,000) | Potency, µM (highest dose often 115 µM), inactives show at the highest dose activity, negative = inhibition, actives largely listed as inhibitors | DNA polymerase iota (Homo sapiens), Q9UNA4
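Pol iota at 10 nM preincubated 15 min with compounds at room temperature; reaction started with fluorescent substrate, 50 nM final. Fluorescence read kinetically at 0 and 10 min; buffer-only wells as negative control.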
POLK inh = qHTS for Inhibitors of Polymerase Kappa; DNA polymerase kappa (Homo sapiens), Q9UBT6; purified Pol kappa, fluorescent DNA synthesis assay, 10 min; Potency, µM (series often up to 107 µM), inactives show at the top dose activity, negative = inhibition, usual class: inhibitors; actives 0.53% (n = 400,000); note: % is set by controls: 0 for no effect and ±100 for the full control effect
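50 nM final substrate added after 15 min RT preincubation of 10 nM Pol kappa with compound; fluorescence read at 0 and 10 min.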
TDP1 inh = qHTS Assay for Inhibitors of Tyrosyl-DNA Phosphodiesterase (TDP1); Potency, µM (doses to about 130 µM), inactives show at the top dose activity change, negative = inhibition, usual class: inhibitors; recombinant TDP1, AlphaScreen DNA substrate cleavage; Tyrosyl-DNA phosphodiesterase 1 (Homo sapiens), Q9NUW8; actives 0.28% (n = 350,000); AID 485290, 2010; note: % is set by controls: 0 for no effect and ±100 for the full control effect; nearly all actives have a fitted effect of over 40% in size
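Signal: AlphaScreen proximity between streptavidin donor and anti-FITC acceptor beads on intact substrate. Reaction: Tdp1 1 nM, substrate 15 nM final, 5 min RT after 15 min compound preincubation.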
Pol eta inh = qHTS for Inhibitors of Polymerase Eta. AID 588591, 2011. Potency, µM (titrated, usually from 114 µM), for the others: at the highest dose activity change, negative = inhibition, usual class: inhibitors. actives 1.2% (n = 390,000). DNA polymerase eta (Homo sapiens), Q9Y253. recombinant Pol eta, fluorescent DNA replication assay; note: % is set by controls: 0 for no effect and ±100 for the full control effect
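Fluorescent replication assay: 50 nM final substrate added after a 15 min room-temperature compound preincubation with 10 nM enzyme. Signal taken at 0 min and again at 10 min.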
Starred values were filed as active, the others as inactive; ? = inconclusive; · = not tested or not shown; [ ] = another dose, or the depositor's remark. Shown are actives, neighbours in structure and some others; about 2.4% of the full set was active somewhere. Calls come from the whole dose curve; as a rule, active = well fitted curve in the direction sought with a large enough effect; inconclusive = small, poorly fitted or top-dose-only effect, or another doubt; inactive = no such curve, though single readings can be large; an effect the other way counts as inactive or inconclusive. Potency is the fitted concentration of half-maximal effect.

SMILES	FEN1 inh	POLB inh	POLI inh	POLK inh	TDP1 inh	Pol eta inh
COc1ccc(-n2c(C)cc(/C=C3\C(=N)N4N=C(CC(=O)N5CCOCC5)SC4=NC3=O)c2C)cc1	4%	0.89µM*	50µM*	?	-3%	32µM*
CCN(CC)c1ccc(/C=N/N(c2ccccc2)c2ccccc2)c(O)c1	-5%	-11%	19%	0%	6%	-7%
O=C(O)CCn1ccc2cc(S(=O)(=O)N3CCCCC3)ccc21	11%	9%	-5%	-15%	0%	-11%
Cc1ccc(/C=N/NC(=O)CSCc2ccc(Cl)cc2)cc1	-22%	2%	3%	-19%	5%	-11%
CC(C)[C@H](NC(=O)c1ccco1)C(=O)OCC(=O)Nc1cccc(F)c1	-6%	20%	90%	-5%	5%	-18%
Cc1ccc(NC(=O)C(=O)NCC(c2cccnc2)N2CCc3ccccc3C2)cc1 (stereo unspecified)	-6%	1%	15%	-1%	5%	-23%
Cc1cc(-c2csc(N)n2)c(C)n1Cc1ccco1	?	-1%	?	10µM*	10%	1%
CC(C)(C)NC(=O)COC(=O)c1cc(F)c(F)cc1Cl	-3%	1%	19%	-7%	3%	-4%
CC1CCN(CC[S-])CC1.O.O.[Cl][Pt]	?	·	59%	-27%	·	·
CCc1ccc(NC(=O)C(CC)n2c(=O)c(C(F)(F)F)nc3ccccc32)cc1 (stereo unspecified)	20%	?	23%	-1%	0%	-21%
Cc1cccc(NC(=O)CN2C(=O)S/C(=C\C(=O)Nc3ccc(Cl)cc3)C2=O)c1	4%	-15%	-13%	-20%	-2%	-21%
COc1ccc(CNC(=O)CCC2N=C3c4ccccc4N=C(SCc4cccc(F)c4)N3C2=O)cc1 (stereo unspecified)	10%	-7%	3%	3%[60.1 µM]	1%	-12%
CCCSC1=N/C(=C\c2ccsc2)C(=O)S1	-8%	15%	-10%	2%	-4%	-17%
N#Cc1c(-n2ncnc2-c2ccc(Br)cc2)sc2c1CCCCC2	-1%	0%	39%	9%	5%[12.3 µM]	-17%
c1ccc(Oc2nc(N3CCOCC3)nc(N3CCOCC3)n2)cc1	3%	89µM*	-29%	-3%	0%	-11%
CN(Cc1ccsc1)C(=O)Cn1cc(Br)ccc1=O	0%	16%	22µM*	-17%	-3%	-3%
CCN(CC)c1ccc(/C=C2\SC(N)=NC2=O)cc1	15%	5%	16%	-4%	3%	-14%
CC(=O)c1cc(-c2ccc(F)cc2)n(CCC(=O)Nc2nc3c(C)cccc3s2)c1C	17%	-12%	-1%	-15%[60.1 µM]	-2%	-5%
CN(C)c1ccc(/C=C/c2ccnc3ccc(O)cc23)cc1	?	·	?	-6%	·	·
Cc1cccc(C)c1NC(=O)NCCc1c[nH]c2ccccc12	9%	46%	-16%	-15%	8%	-9%
CCOc1ccc(-c2nnc3ccc(SCC(=O)NCc4ccco4)nn23)cc1	-19%	25µM*	?	-7%	0%	?
O=C1/C(=C/c2ccco2)Oc2c1ccc(O)c2CN1CCCCC1	-3%	20µM*	?	79µM*	?	22µM*
CCc1nn(CC(=O)NCCN(CC(C)C)CC(C)C)c(=O)c2cc3sc(C)cc3n12	15%	-2%	28%	-4%	-3%	-12%
CC(CNC(=O)c1cc(-c2ccccc2)n[nH]1)c1ccccc1 (stereo unspecified)	-18%	16%	26%	-14%	-6%	-16%
Cc1ccc(SCC(=O)Nc2ccc(-c3nnc(-c4ccco4)o3)cc2)cc1	-12%	50µM*	-10%	?	·	?
SMILES	FEN1 inh	POLB inh	POLI inh	POLK inh	TDP1 inh	Pol eta inh
COc1ccc(OCC(=O)Nc2ccc3c(c2)nc(CCN2CCOCC2)n3C)cc1	-10%	21%	15%	-5%	3%	-7%
CC(=O)c1ccc(NC(=O)CN(C)S(=O)(=O)c2cnc[nH]2)cc1	-11%	23%	?	-10%	-10%	-1%
COc1ccccc1C(=O)NNC(=O)c1ccc2ccccc2c1	18%	12%	36%	89µM*	·	-17%
Cc1ccc(NC(=O)C(C)OC(=O)c2ccc(Cl)nc2)cc1S(=O)(=O)N1CCOCC1 (stereo unspecified)	-4%	·	?	-15%	·	20µM*
CCOC(=O)C(C)N1C(=O)S/C(=C/c2cc(C)n(-c3ccccn3)c2C)C1=O (stereo unspecified)	-2%	-3%	-5%	89µM*	8%	-19%
COc1ccccc1-c1cncnc1NCCc1cnc[nH]1	·	·	·	-5%[60.1 µM]	10%[56.1 µM]	·
CCOC1=C/C(=C/c2c(N)n3oc(C)cc3nc2=O)C=CC1=O	·	13%	·	·	1%	·
CCn1c(SCC(=O)N/N=C/C=C\c2ccco2)nc2ccccc21	9%	18µM*	?	-31%	-8%	?
c1cc(C2CCCCC2)ccc1Oc1nc(N2CCOCC2)nc(N2CCOCC2)n1	-2%	23%	3%	-7%	-5%	5%
C#CCOCCOCCOCCNc1nc(N2CCN(C(=O)CCCCCCCCCCNC(=O)[C@H](CCCCN)n3cc(CCO)nn3)CC2)nc(N2CCN(C(=O)CCCCCCCCCCNC(=O)[C@H](CCCCN)n3cc(C[C@@H](C)CC)nn3)CC2)n1	28µM*	·	?	-25%	0%	79µM*
CCc1ccccc1NC(=O)C1CCN(C2=NS(=O)(=O)C(c3ccc(C)c(C)c3)=C2C)CC1	-12%	13µM*	-10%	-33%	-2%	·
Cc1cc2c(s1)c1cnn(Cc3ccc(S(C)(=O)=O)cc3)c(=O)c1n2C	·	·	·	·	-1%	·
